# Laboratory results reported in PubChem BioAssay (Tox21).
# A number with no mark means an inactive call. Records with an inconclusive call do not appear. Entries that show only a call come without a potency. Active and inactive are the calls of the source. Unless noted, calls follow the shape of the dose curve; as a rule, active = well fitted curve in the direction sought with a large enough effect in the repeat runs; inconclusive = weak or mixed curves; inactive = no such curve, though single readings can be large; an effect the other way counts as inactive or inconclusive.
# What was measured:
# [1] = target: Thyrotropin receptor (Homo sapiens) (UniProt P16473); experiment: qHTS assay to identify small molecule agonists of the thyroid stimulating hormone receptor (TSHR) signaling pathway (AID 1224843; calls by dose curve; also: nearly all actives have a fitted effect of over 45% in size)
# Outline: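 Agonist activity read as cAMP rise via d2/cryptate HTRF competition, 1 h room-temperature detection, in HEK293 cells expressing TSHR. Fifteen-point titrations, each run in triplicate, with a 30 min room-temperature incubation beforehand.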
# [2] = qHTS assay to identify small molecule agonists of the hypoxia (HIF-1) signaling pathway - cell viability counter screen (AID 1224844; calls by dose curve; also: nearly all actives have a fitted effect of over 50% in size; also: potency is read from the fitted curve at half-maximal effect)
# Outline: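 Same wells as the HIF-1 reporter screen; ME-180 cells carrying HRE-bla, 17 hr treatment at 37C; CellTiter-Glo luminescence read after 30 min at room temperature.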
# [3] = qHTS assay to identify small molecule agonists of the hypoxia (HIF-1) signaling pathway (AID 1224846; active = well fitted activation curve with a large enough effect in the signal ratio in the repeat runs, not every such curve was filed as active; the % refers to the signal ratio)
# Outline: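 In ME-180 cells bearing an HRE-bla construct, 17 h treatment with DMSO-dissolved compounds at 37C was followed by CCF4-AM loading to quantify reporter induction.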
# [4] = qHTS RealTime-Glo MT Cell Viability Assay in HepG2 cells - 24 hour (AID 1224867); also: nearly all actives have a fitted effect of over 50% in size
# Outline: (§1)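 HepG2 suspension premixed with RealTime-Glo reagents is plated at 600 cells per well and left 5 h at 37 C/5% CO2. Compounds in DMSO then go in, and bioluminescence reflecting viable cell number is recorded over 40 h.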
# [5] = qHTS RealTime-Glo MT Cell Viability Assay in HEK293 cells - 32 hour (AID 1224868); also: nearly all actives have a fitted effect of over 50% in size; also: potency is read from the fitted curve at half-maximal effect
# Outline: (§2)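 Reads taken at 0, 8, 16, 24, 32 and 40 h from the same wells. HEK293 cells (600/well) carried RealTime-Glo reagents from seeding, with compound added after a 5 h settle at 37 C.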
# [6] = A CellTox Green Cytotoxicity Assay to monitor cytotoxicity in HEK293 cells - 0 hour (AID 1224869); also: nearly all actives have a fitted effect of over 50% in size; also: potency is read from the fitted curve at half-maximal effect
# Outline: (§3)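 Homogeneous no-lysis format: HEK293 cell suspension mixed with CellTox Green reagent, seeded, incubated 5 h at 37 C/5% CO2, then dosed by pintool with compound in DMSO.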
# [7] = qHTS RealTime-Glo MT Cell Viability Assay in HepG2 cells - 40 hour (AID 1224870); also: nearly all actives have a fitted effect of over 50% in size; also: potency is read from the fitted curve at half-maximal effect
# Outline: (§4)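 Real-time viability: cells seeded at 600 per well together with NanoLuc and cell-permeant prosubstrate, compounds added after 5 h incubation. Luminescence tracked at 0, 8, 16, 24, 32 and 40 h of exposure.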
# [8] = qHTS RealTime-Glo MT Cell Viability Assay in HEK293 cells - 16 hour (AID 1224872); also: nearly all actives have a fitted effect of over 50% in size; also: potency is read from the fitted curve at half-maximal effect
# Outline: as §2
# [9] = qHTS RealTime-Glo MT Cell Viability Assay in HepG2 cells - 8 hour (AID 1224873); also: nearly all actives have a fitted effect of over 55% in size
# Outline: as §4
# [10] = qHTS RealTime-Glo MT Cell Viability Assay in HEK293 cells - 40 hour (AID 1224874); details: RealTime-Glo luminescence; max response: active compounds read low; also: nearly all actives have a fitted effect of over 50% in size; also: potency is read from the fitted curve at half-maximal effect
# Outline: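 Measured as luminescence from the same continuously cultured HEK293 wells at successive time points (0, 8, 16, 24, 32, 40 h) after compound addition. Reagent present from seeding; dosing at 5 h; incubation 37 C.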
# [11] = A CellTox Green Cytotoxicity Assay to monitor cytotoxicity in HepG2 cells - 16 hour (AID 1224876); also: nearly all actives have a fitted effect of over 45% in size; also: potency is read from the fitted curve at half-maximal effect
# Outline: (§5)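 Fluorescent DNA-binding dye, 600 HepG2 cells/well, 5 h preincubation then compound in DMSO; same plates read at 0–40 h, 37 C.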
# [12] = qHTS RealTime-Glo MT Cell Viability Assay in HepG2 cells - 32 hour (AID 1224877); also: nearly all actives have a fitted effect of over 55% in size; also: potency is read from the fitted curve at half-maximal effect
# Outline: as §1
# [13] = A CellTox Green Cytotoxicity Assay to monitor cytotoxicity in HepG2 cells - 24 hour (AID 1224878); also: nearly all actives have a fitted effect of over 45% in size; also: potency is read from the fitted curve at half-maximal effect
# Outline: as §5
# [14] = A CellTox Green Cytotoxicity Assay to monitor cytotoxicity in HepG2 cells - 40 hour (AID 1224879); also: nearly all actives have a fitted effect of over 40% in size; also: potency is read from the fitted curve at half-maximal effect
# Outline: as §5
# [15] = qHTS assay to identify small molecule agonists of H2AX (AID 1224845; active = well fitted activation curve with a large enough effect in the signal ratio in the repeat runs, not every such curve was filed as active; the % refers to the signal ratio)
# Outline: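 Phospho-H2AX Ser139 measured by HTRF (ex 320 nm; em 665 and 620 nm) after 24 hr antibody incubation. Compounds, 15 concentrations, 0.76% DMSO, were applied to CHO-K1 cells for 3hr at 37C before lysis.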
# [16] = qHTS assay to identify small molecule agonists of H2AX - cell viability counter screen (AID 1224847; calls by dose curve; also: top concentration of the series differs between compounds; nearly all actives have a fitted effect of over 30% in size)
# Outline: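 We seed wild-type CHO-K1 cells overnight, treat them for 3 hr at 37C with compounds in 15-concentration series, and quantify remaining viability by CellTiter-Glo luminescence.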
# [17] = qHTS assay to identify small molecule antagonists of the estrogen related receptor (ERR) signaling pathway from Tox21 library (AID 1224848); also: nearly all actives have a fitted effect of over 50% in size; also: potency is read from the fitted curve at half-maximal effect
# Outline: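 Luciferase luminescence (ONE-Glo, 30 min room temperature) was the read-out. Cells of the NTP-supplied ERR line, 2,000 per well, were given 6 h at 37 C before compound addition in DMSO and 18 h exposure at 37 C.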
# [18] = qHTS assay to identify small molecule agonists of the estrogen related receptor (ERR) signaling pathway from Tox21 library (AID 1224849; calls by dose curve; also: nearly all actives have a fitted effect of over 15% in size); details: ERR reporter cell line, ONE-Glo luciferase, 18 h; at 92.4 µM (top of the series) unless noted
# Outline: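 Reporter cells (ERR, NTP source) treated with Tox21 10K compounds 18 h, 37 C. Readout: ONE-Glo luminescence, 30 min RT.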
# [19] = A CellTox Green Cytotoxicity Assay to monitor cytotoxicity in HEK293 cells - 40 hour (AID 1224871); also: nearly all actives have a fitted effect of over 45% in size; also: potency is read from the fitted curve at half-maximal effect
# Outline: as §3
# [20] = A CellTox Green Cytotoxicity Assay to monitor cytotoxicity in HEK293 cells - 24 hour (AID 1224875); also: nearly all actives have a fitted effect of over 45% in size; also: potency is read from the fitted curve at half-maximal effect
# Outline: as §3
# Sequence of Thyrotropin receptor (Homo sapiens) (P16473 whole entry, looked up): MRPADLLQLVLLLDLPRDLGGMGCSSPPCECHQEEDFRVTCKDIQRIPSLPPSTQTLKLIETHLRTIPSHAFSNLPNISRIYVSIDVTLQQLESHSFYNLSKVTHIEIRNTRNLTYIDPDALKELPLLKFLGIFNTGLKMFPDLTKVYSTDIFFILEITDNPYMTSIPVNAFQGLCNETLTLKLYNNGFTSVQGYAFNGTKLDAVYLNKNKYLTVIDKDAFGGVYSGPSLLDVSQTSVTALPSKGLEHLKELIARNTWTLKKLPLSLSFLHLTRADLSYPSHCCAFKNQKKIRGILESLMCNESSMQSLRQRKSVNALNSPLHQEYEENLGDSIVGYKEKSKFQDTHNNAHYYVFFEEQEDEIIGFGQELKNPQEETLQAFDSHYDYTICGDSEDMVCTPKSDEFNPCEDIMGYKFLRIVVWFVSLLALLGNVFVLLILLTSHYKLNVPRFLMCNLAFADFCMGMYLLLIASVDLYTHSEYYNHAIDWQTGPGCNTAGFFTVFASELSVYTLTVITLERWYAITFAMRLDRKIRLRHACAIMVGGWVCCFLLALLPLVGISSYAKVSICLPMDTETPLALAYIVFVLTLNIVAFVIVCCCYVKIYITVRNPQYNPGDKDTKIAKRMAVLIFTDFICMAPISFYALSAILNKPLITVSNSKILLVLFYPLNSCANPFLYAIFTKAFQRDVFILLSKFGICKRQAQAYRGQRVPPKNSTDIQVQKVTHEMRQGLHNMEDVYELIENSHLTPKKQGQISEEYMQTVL
compound,measurement,setting,value
COc1ccc(C(=O)Nc2ccccc2)cc1[N+](=O)[O-],Potency,[1],inactive
same,Potency,[2],inactive
same,outcome,[3],inactive
same,outcome,[4],inactive
same,Potency,[5],24.7 µM (active)
same,Potency,[6],inactive
same,Potency,[7],inactive
same,Potency,[8],24.7 µM (active)
same,outcome,[9],inactive
same,Potency,[10],24.7 µM (active)
same,Potency,[11],inactive
same,Potency,[12],inactive
same,Potency,[13],inactive
same,Potency,[14],inactive
NCCOCCOCCN,Potency,[1],inactive
same,Potency,[15],inactive
same,Potency,[16],inactive
same,Potency,[17],inactive
same,"activity change, positive = activation",[18],-4.55%
same,outcome,[4],inactive
same,Potency,[5],inactive
same,Potency,[6],inactive
same,Potency,[19],inactive
same,Potency,[8],inactive
same,outcome,[9],inactive
same,max response,[10],-14%
same,Potency,[20],inactive
same,Potency,[11],inactive
same,Potency,[12],inactive
same,Potency,[13],inactive
same,Potency,[14],inactive
NC(=O)c1ccccc1C(N)=O,Potency,[1],inactive
same,Potency,[2],49.2 µM (active)
same,Potency,[16],inactive
same,Potency,[17],48.8 µM (active)
same,"activity change, positive = activation",[18],-52.8%
same,outcome,[4],inactive
same,Potency,[5],31 µM (active)
same,Potency,[6],49.2 µM (active)
same,Potency,[7],inactive
same,Potency,[19],49.2 µM (active)
same,outcome,[9],inactive
same,Potency,[10],31 µM (active)
same,Potency,[20],49.2 µM (active)
same,Potency,[12],inactive
same,Potency,[13],55.2 µM (active)
same,Potency,[14],49.2 µM (active)
O=c1[nH][nH]c2ccccc12,Potency,[1],inactive
same,Potency,[2],inactive
same,outcome,[3],inactive
same,Potency,[16],inactive
same,outcome,[4],inactive
same,Potency,[6],inactive
same,Potency,[7],inactive
same,Potency,[19],inactive
same,outcome,[9],inactive
same,Potency,[20],inactive
same,Potency,[11],inactive
same,Potency,[12],inactive
same,Potency,[13],inactive
same,Potency,[14],inactive
CCCCCCCCCCCCSC#N,Potency,[1],inactive
same,Potency,[15],inactive
same,outcome,[3],inactive
same,Potency,[16],inactive
same,Potency,[17],inactive
same,"activity change, positive = activation",[18],0.292%
same,outcome,[4],inactive
same,Potency,[5],inactive
same,Potency,[6],inactive
same,Potency,[7],inactive
same,Potency,[19],inactive
same,Potency,[8],inactive
same,outcome,[9],inactive
same,max response,[10],0.323%
same,Potency,[20],inactive
same,Potency,[11],inactive
same,Potency,[12],inactive
same,Potency,[13],inactive
same,Potency,[14],inactive
O=C(C1CCCCC1)N1CC(=O)N2CCCc3ccccc3C2C1 (stereo not drawn),Potency,[1],inactive
same,Potency,[15],inactive
same,outcome,[3],inactive
same,Potency,[16],inactive
same,outcome,[4],inactive
same,Potency,[5],inactive
same,Potency,[6],inactive
same,Potency,[7],inactive
same,Potency,[19],inactive
same,Potency,[8],inactive
same,outcome,[9],inactive
same,max response,[10],-23.1%
same,Potency,[20],inactive
same,Potency,[12],inactive
same,Potency,[13],inactive
same,Potency,[14],inactive
COc1ccc(CN(CCN(C)C)c2ncccn2)cc1,Potency,[1],inactive
same,Potency,[15],inactive
same,outcome,[3],inactive
same,Potency,[16],inactive
same,outcome,[4],inactive
same,Potency,[5],inactive
same,Potency,[6],inactive
same,Potency,[7],inactive
same,Potency,[19],inactive
same,outcome,[9],inactive
same,max response,[10],4.01%
same,Potency,[11],inactive
same,Potency,[12],inactive
same,Potency,[13],inactive
same,Potency,[14],inactive
CCCOC(C)=O,Potency,[1],inactive
same,Potency,[15],inactive
same,outcome,[3],inactive
same,Potency,[16],inactive
same,outcome,[4],inactive
same,Potency,[6],inactive
same,Potency,[7],inactive
same,Potency,[19],inactive
same,Potency,[8],inactive
same,outcome,[9],inactive
same,max response,[10],-1.95%
same,Potency,[20],inactive
same,Potency,[12],inactive
same,Potency,[13],inactive
CC(C)C[C@H](NC(=O)[C@H](Cc1ccccc1)NC(=O)c1cnccn1)B(O)O,Potency,[1],inactive
same,Potency,[2],0.0213 µM (active)
same,outcome,[3],inactive
same,Potency,[17],0.0237 µM (active)
same,"activity change, positive = activation",[18],-63.1% [at 42.5 µM]
same,Potency,[6],inactive
same,Potency,[7],0.0213 µM (active)
same,Potency,[19],0.0379 µM (active)
same,outcome,[9],inactive
same,Potency,[10],0.0239 µM (active)
same,Potency,[20],inactive
same,Potency,[11],13.4 µM (active)
same,Potency,[12],0.0301 µM (active)
same,Potency,[13],0.0952 µM (active)
same,Potency,[14],0.0151 µM (active)
C=CC(=O)OCCCCCCCCCC,Potency,[1],inactive
same,Potency,[15],inactive
same,outcome,[3],inactive
same,Potency,[16],inactive
same,Potency,[17],inactive
same,"activity change, positive = activation",[18],2.6%
same,outcome,[4],inactive
same,Potency,[5],inactive
same,Potency,[6],inactive
same,Potency,[7],inactive
same,Potency,[19],inactive
same,Potency,[8],inactive
same,outcome,[9],inactive
same,max response,[10],12.1%
same,Potency,[20],inactive
same,Potency,[11],inactive
same,Potency,[12],inactive
same,Potency,[13],inactive
same,Potency,[14],inactive
CC(=O)Nc1ccn(C2COC(COC(=O)c3ccccc3)O2)c(=O)n1 (stereo not drawn),Potency,[1],inactive
same,Potency,[15],inactive
same,outcome,[3],inactive
same,Potency,[16],inactive
same,Potency,[17],inactive
same,"activity change, positive = activation",[18],-13.3% [at 42.5 µM]
same,outcome,[4],inactive
same,Potency,[6],inactive
same,Potency,[19],inactive
same,Potency,[8],inactive
same,outcome,[9],inactive
same,max response,[10],3.96%
same,Potency,[20],inactive
same,Potency,[11],inactive
same,Potency,[12],inactive
same,Potency,[13],inactive
same,Potency,[14],inactive
Cc1ccccc1CCO,Potency,[1],inactive
same,Potency,[15],inactive
same,outcome,[3],inactive
same,Potency,[17],inactive
same,"activity change, positive = activation",[18],-1.5%
same,outcome,[4],inactive
same,Potency,[6],inactive
same,Potency,[19],inactive
same,Potency,[8],inactive
same,outcome,[9],inactive
same,max response,[10],5.71%
same,Potency,[20],inactive
same,Potency,[11],inactive
same,Potency,[12],inactive
same,Potency,[13],inactive
same,Potency,[14],inactive
O=C(O)COCC(=O)O,Potency,[1],inactive
same,Potency,[15],inactive
same,outcome,[3],inactive
same,Potency,[16],inactive
same,outcome,[4],inactive
same,Potency,[5],inactive
same,Potency,[6],inactive
same,outcome,[9],inactive
same,max response,[10],-0.496%
same,Potency,[20],inactive
same,Potency,[11],inactive
same,Potency,[12],inactive
same,Potency,[13],inactive
same,Potency,[14],inactive
COc1cc(CNC(=O)CCCC/C=C/C(C)C)ccc1O,Potency,[1],inactive
same,Potency,[2],inactive
same,outcome,[4],inactive
same,Potency,[6],inactive
same,Potency,[7],inactive
same,Potency,[19],inactive
same,Potency,[8],4.25 µM (active)
same,outcome,[9],inactive
same,Potency,[10],8.48 µM (active)
same,Potency,[20],inactive
same,Potency,[11],inactive
same,Potency,[12],inactive
same,Potency,[13],inactive
same,Potency,[14],inactive
CCC1=C(C)CN(C(=O)NCCc2ccc(S(=O)(=O)NC(=O)NC3CCC(C)CC3)cc2)C1=O (stereo not drawn),Potency,[1],inactive
same,Potency,[15],inactive
same,outcome,[3],inactive
same,Potency,[16],inactive
same,Potency,[17],inactive
same,"activity change, positive = activation",[18],-15.8% [at 42.5 µM]
same,outcome,[4],inactive
same,Potency,[5],inactive
same,Potency,[6],inactive
same,Potency,[7],inactive
same,Potency,[19],inactive
same,Potency,[8],inactive
same,outcome,[9],inactive
same,max response,[10],-23%
same,Potency,[11],inactive
same,Potency,[12],inactive
same,Potency,[13],inactive
same,Potency,[14],inactive
